# Test results published in publication PMC7862700, “An all-to-all approach to the identification of sequence-specific readers for epigenetic DNA modifications on cytosine”.
# Experiments:
# Assay in all cases: DAPPL (digital affinity profiling via proximity ligation, sequencing); 10 mM Tris-HCl pH 7.5, 50 mM NaCl, 1 mM DTT, 4% glycerol, room temperature, 30 min; GST-TFs on glutathione beads, 16-mer random dsDNA library, 0.1% formaldehyde crosslink after washing; high values mean tight binding
# FEV = target: T1, FEV (Homo sapiens, UniProt Q99581 1-238); conditions: protein: recombinant; tags: N-terminal GST; dsDNA, one strand shown
# T1 sequence: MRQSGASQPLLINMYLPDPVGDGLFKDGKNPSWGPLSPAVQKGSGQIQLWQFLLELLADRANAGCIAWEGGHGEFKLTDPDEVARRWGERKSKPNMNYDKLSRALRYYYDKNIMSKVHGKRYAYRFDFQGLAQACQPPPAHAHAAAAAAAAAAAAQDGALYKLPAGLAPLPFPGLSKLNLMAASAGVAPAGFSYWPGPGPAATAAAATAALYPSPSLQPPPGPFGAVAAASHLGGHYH
# Method in brief: (§1)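 A tag-only sample was pooled with DNA-barcoded human transcription factors that had been expressed in yeast as GST fusions and captured on glutathione beads. The pools were incubated for 30 min at room temperature with 200 nmole of a random double-stranded 16-mer DNA library in Tris/NaCl/DTT/glycerol buffer, then washed, crosslinked with 0.1% formaldehyde, proximity-ligated (BsaI/T4 ligase, 1 h, 37 °C), PCR-amplified and sequenced on an Illumina NextSeq500. Binding signal is each hexamer's read frequency for a factor divided by its frequency for the tag-only sample.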
# ETV5 = ETV5 (Homo sapiens, UniProt P41161 1-510); conditions: protein: recombinant; tags: N-terminal GST; dsDNA, one strand shown
# ETV5, sequence (P41161 whole entry): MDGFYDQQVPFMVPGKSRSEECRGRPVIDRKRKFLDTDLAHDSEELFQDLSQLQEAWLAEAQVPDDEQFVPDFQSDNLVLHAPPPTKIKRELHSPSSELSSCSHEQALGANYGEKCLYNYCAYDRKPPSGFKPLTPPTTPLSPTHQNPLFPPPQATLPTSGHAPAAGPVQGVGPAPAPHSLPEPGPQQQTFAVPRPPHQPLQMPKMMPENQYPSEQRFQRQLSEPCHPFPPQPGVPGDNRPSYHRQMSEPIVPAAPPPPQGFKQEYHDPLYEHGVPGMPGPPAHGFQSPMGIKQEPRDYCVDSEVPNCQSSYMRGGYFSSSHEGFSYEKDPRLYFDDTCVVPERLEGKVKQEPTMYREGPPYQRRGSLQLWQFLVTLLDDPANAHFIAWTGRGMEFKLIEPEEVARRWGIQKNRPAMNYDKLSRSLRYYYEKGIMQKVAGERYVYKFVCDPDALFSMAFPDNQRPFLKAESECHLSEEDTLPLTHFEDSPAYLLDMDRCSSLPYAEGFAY
# Method in brief: as §1
# HSF1 = HSF1 (Homo sapiens, UniProt Q00613 1-529); conditions: protein: recombinant; tags: N-terminal GST; chain copies: 3; dsDNA, one strand shown
# HSF1, sequence (Q00613 whole entry): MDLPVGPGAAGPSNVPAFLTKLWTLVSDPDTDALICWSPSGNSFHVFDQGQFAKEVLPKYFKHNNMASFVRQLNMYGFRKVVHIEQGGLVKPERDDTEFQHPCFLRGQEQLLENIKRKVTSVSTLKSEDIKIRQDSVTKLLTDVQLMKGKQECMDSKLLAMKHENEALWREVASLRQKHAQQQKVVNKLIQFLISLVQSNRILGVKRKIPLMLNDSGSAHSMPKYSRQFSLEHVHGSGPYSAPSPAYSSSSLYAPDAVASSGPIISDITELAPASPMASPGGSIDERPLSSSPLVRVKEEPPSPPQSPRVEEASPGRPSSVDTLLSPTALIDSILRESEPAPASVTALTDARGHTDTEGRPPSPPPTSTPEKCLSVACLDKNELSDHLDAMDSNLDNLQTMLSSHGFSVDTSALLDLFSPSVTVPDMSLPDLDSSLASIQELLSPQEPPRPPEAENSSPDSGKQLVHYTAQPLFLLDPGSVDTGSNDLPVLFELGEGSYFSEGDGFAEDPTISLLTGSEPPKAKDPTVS
# Method in brief: as §1
# SPIC = target: T2, SPIC (Homo sapiens, UniProt Q8N5J4 1-248); conditions: protein: recombinant; tags: N-terminal GST; dsDNA, one strand shown
# T2 sequence: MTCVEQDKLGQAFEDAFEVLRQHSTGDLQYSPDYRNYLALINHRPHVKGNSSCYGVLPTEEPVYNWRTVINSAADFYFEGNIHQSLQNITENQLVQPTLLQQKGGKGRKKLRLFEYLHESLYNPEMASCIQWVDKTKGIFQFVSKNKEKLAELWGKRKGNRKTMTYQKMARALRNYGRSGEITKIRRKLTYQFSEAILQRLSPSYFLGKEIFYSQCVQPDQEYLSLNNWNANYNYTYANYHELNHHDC
# Method in brief: as §1
# ELF4 = ELF4 (Homo sapiens, UniProt Q99607 1-663); conditions: protein: recombinant; tags: N-terminal GST; dsDNA, one strand shown
# ELF4, sequence (Q99607 whole entry): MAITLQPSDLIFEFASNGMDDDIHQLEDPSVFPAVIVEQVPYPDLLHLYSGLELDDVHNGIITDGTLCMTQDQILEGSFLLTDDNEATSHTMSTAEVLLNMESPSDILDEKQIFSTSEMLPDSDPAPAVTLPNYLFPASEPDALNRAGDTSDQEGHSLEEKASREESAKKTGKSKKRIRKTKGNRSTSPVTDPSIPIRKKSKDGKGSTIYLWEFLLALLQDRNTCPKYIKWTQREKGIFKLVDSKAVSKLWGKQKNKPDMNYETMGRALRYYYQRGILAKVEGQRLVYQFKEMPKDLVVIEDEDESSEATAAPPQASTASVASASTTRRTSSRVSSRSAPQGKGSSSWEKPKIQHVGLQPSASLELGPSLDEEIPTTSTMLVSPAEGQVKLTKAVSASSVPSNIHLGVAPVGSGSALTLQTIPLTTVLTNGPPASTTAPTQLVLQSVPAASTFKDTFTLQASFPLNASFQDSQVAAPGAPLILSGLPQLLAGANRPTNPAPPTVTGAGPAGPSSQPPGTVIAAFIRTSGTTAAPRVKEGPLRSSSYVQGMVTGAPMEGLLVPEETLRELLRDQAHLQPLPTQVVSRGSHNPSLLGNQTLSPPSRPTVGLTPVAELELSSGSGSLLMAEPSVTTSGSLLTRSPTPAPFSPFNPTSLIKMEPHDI
# Method in brief: as §1
# ELK4 = target: T3, ELK4 (Homo sapiens, UniProt P28324-2 1-405); conditions: protein: recombinant; tags: N-terminal GST; dsDNA, one strand shown
# T3 sequence: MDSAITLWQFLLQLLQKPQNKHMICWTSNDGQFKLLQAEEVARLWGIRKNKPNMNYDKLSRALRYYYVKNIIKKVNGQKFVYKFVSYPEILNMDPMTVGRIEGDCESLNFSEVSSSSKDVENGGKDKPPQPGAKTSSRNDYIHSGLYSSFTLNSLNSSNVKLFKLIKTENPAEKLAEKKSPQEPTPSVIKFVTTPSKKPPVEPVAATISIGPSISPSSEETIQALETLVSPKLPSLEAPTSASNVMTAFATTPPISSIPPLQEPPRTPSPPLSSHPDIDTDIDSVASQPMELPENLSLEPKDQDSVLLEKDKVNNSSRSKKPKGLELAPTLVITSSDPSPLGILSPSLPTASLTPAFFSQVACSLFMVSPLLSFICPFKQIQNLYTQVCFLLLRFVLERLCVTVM
# Method in brief: as §1
# ETV2 = target: T4, ETV2 (Homo sapiens, UniProt O00321 1-342); conditions: protein: recombinant; tags: N-terminal GST; dsDNA, one strand shown
# T4 sequence: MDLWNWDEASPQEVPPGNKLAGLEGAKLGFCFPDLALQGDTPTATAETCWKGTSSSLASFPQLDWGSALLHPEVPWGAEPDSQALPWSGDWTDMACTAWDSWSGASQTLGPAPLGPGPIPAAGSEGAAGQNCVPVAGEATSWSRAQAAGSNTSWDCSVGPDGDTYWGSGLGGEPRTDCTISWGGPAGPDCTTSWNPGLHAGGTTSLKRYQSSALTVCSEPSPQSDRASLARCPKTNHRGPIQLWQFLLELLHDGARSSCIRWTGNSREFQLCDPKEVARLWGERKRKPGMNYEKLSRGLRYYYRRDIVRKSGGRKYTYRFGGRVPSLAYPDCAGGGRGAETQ
# Method in brief: as §1
# ELF3 = target: T5, ELF3 (Homo sapiens, UniProt P78545 1-371); conditions: protein: recombinant; tags: N-terminal GST; dsDNA, one strand shown
# T5 sequence: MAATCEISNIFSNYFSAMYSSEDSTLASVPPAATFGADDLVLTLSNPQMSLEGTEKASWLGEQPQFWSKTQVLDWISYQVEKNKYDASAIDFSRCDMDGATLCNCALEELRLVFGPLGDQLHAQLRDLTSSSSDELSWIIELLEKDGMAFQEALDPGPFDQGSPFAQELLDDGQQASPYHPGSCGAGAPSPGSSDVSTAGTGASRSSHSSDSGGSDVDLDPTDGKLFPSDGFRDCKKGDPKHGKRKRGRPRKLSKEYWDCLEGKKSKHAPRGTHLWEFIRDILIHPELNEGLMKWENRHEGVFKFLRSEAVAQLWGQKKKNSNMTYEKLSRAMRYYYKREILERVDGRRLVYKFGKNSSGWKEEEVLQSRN
# Method in brief: as §1
# CRX = CRX (Homo sapiens, UniProt O43186 1-299); conditions: protein: recombinant; tags: N-terminal GST; dsDNA, one strand shown
# CRX, sequence (O43186 whole entry): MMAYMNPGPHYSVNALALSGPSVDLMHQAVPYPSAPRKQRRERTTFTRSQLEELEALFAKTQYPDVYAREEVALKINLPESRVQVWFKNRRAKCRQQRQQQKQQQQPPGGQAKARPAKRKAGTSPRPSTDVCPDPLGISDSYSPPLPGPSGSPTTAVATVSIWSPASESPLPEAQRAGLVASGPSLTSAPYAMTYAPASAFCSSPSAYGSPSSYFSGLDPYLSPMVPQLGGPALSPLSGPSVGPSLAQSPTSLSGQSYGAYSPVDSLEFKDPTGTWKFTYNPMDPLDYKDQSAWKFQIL
# Method in brief: as §1
# ETV1 = ETV1 (Homo sapiens, UniProt P50549 1-477); conditions: protein: recombinant; tags: N-terminal GST; dsDNA, one strand shown
# ETV1, sequence (P50549 whole entry): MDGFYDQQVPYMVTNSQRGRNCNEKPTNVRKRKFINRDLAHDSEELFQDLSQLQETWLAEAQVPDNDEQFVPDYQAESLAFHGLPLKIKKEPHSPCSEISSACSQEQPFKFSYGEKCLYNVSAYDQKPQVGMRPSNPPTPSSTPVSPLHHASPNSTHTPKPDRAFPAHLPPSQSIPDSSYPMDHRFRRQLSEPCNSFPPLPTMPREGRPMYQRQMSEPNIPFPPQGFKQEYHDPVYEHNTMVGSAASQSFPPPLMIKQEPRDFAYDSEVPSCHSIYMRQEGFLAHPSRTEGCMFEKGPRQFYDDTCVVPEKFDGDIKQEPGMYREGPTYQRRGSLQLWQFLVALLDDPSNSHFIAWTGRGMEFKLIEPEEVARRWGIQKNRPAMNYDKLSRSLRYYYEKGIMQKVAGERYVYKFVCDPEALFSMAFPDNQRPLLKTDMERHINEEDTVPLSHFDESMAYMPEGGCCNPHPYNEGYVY
# Method in brief: as §1
# ERF = target: T6, ERF (Homo sapiens, UniProt P50548 1-548); conditions: protein: recombinant; tags: N-terminal GST; dsDNA, one strand shown
# T6 sequence: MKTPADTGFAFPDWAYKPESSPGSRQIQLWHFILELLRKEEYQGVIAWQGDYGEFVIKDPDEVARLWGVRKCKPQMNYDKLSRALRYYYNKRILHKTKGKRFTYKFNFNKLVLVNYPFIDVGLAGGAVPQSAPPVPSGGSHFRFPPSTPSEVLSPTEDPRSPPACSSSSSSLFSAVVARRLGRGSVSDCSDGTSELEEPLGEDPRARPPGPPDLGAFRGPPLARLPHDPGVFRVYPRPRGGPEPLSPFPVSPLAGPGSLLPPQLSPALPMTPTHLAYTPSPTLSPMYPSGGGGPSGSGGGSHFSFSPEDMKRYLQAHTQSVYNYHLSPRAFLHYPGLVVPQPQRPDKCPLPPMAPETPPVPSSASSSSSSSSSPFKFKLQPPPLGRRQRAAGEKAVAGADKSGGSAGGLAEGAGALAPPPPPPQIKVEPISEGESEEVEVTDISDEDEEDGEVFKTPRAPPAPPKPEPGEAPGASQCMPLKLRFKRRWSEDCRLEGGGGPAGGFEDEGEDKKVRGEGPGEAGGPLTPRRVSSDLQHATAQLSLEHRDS
# Method in brief: as §1
# ETV3L = target: T7, ETV3L (Homo sapiens, UniProt Q6ZN32 1-361); conditions: protein: recombinant; tags: N-terminal GST; dsDNA, one strand shown
# T7 sequence: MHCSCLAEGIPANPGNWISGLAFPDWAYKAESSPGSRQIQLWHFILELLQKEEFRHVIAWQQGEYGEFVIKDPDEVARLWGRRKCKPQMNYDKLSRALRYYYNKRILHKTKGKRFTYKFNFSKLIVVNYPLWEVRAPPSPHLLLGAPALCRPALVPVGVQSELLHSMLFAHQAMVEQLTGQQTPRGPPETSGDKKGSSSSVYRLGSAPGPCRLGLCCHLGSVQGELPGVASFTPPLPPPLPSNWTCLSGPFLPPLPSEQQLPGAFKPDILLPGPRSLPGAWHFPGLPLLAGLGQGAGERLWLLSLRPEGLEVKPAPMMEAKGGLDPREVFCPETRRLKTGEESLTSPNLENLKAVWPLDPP
# Method in brief: as §1
# ETS2 = target: T8, ETS2 (Homo sapiens, UniProt P15036 1-469); conditions: protein: recombinant; tags: N-terminal GST; dsDNA, one strand shown
# T8 sequence: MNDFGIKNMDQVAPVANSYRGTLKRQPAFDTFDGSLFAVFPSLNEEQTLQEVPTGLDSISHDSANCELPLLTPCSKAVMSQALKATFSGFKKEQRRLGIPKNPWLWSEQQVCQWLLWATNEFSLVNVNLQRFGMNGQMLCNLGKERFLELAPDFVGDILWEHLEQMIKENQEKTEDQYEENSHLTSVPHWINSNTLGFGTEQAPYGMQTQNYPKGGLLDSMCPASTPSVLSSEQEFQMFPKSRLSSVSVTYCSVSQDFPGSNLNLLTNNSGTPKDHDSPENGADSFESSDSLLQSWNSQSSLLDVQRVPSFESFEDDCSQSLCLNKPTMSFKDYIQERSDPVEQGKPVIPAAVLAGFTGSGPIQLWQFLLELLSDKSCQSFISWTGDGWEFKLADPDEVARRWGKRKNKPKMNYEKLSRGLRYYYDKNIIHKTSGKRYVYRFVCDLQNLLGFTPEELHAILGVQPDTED
# Method in brief: as §1
# SPDEF = target: T9, SPDEF (Homo sapiens, UniProt O95238 1-335); conditions: protein: recombinant; tags: N-terminal GST; dsDNA, one strand shown
# T9 sequence: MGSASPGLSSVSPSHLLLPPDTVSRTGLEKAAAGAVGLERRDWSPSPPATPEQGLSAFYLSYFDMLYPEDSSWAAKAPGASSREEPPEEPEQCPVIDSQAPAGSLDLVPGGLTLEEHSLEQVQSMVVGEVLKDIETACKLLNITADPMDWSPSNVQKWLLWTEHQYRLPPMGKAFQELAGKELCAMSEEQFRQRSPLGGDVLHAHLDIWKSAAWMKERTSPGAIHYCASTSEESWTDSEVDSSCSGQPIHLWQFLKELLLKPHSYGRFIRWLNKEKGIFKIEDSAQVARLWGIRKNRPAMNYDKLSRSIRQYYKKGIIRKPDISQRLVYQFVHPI
# Method in brief: as §1
# ETV7 = target: T10, ETV7 (Homo sapiens, UniProt Q9Y603 1-341); conditions: protein: recombinant; tags: N-terminal GST; dsDNA, one strand shown
# T10 sequence: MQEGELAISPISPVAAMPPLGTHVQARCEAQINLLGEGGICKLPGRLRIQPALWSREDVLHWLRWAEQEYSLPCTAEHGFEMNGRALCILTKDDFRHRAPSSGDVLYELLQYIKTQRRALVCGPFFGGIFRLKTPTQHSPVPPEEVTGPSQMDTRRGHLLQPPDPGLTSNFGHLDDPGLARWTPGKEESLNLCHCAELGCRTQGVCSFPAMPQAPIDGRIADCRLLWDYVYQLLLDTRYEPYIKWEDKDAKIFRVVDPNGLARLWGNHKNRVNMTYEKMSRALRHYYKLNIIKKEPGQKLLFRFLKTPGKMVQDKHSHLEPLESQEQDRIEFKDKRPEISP
# Method in brief: as §1
# ELF5 = target: T11, ELF5 (Homo sapiens, UniProt Q9UKW6-2 1-255); conditions: protein: recombinant; tags: N-terminal GST; dsDNA, one strand shown
# T11 sequence: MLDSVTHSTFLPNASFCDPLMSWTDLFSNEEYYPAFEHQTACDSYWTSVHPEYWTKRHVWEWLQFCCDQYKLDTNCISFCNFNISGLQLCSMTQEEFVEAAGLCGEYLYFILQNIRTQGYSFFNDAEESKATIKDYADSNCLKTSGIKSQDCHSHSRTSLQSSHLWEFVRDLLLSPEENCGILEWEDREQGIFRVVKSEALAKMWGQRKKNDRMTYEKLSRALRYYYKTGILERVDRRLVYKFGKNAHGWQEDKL
# Method in brief: as §1
# ETV3 = target: T12, ETV3 (Homo sapiens, UniProt P41162-2 1-143); conditions: protein: recombinant; tags: N-terminal GST; dsDNA, one strand shown
# T12 sequence: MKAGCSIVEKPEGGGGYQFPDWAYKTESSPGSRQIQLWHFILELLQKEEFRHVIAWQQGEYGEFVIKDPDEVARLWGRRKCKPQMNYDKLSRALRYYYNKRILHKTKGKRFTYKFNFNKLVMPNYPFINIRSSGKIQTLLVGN
# Method in brief: as §1
# ETV6 = ETV6 (Homo sapiens, UniProt P41212 1-452); conditions: protein: recombinant; tags: N-terminal GST; dsDNA, one strand shown
# ETV6, sequence (P41212 whole entry): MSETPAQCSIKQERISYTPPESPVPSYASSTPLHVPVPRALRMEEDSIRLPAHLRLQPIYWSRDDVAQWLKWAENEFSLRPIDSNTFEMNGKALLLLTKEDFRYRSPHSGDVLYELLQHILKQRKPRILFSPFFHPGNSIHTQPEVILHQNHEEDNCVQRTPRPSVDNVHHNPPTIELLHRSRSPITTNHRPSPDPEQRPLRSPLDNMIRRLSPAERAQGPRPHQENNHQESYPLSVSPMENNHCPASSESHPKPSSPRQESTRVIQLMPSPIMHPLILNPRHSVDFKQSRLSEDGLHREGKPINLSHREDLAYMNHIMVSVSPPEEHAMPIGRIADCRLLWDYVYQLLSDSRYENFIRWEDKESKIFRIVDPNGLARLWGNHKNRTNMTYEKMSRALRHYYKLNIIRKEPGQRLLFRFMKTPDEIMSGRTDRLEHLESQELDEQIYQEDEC
# Method in brief: as §1
sequence,measurement,setting,value
CCCACG,binding signal,FEV,"1.13 fold enrichment (6-mer frequency, TF over GST control)"
same,binding signal,ETV5,"1.22 fold enrichment (6-mer frequency, TF over GST control)"
same,binding signal,HSF1,"1.01 fold enrichment (6-mer frequency, TF over GST control)"
same,binding signal,SPIC,"1.22 fold enrichment (6-mer frequency, TF over GST control)"
same,binding signal,ELF4,"1.27 fold enrichment (6-mer frequency, TF over GST control)"
same,binding signal,ELK4,"1.25 fold enrichment (6-mer frequency, TF over GST control)"
same,binding signal,ETV2,"1.01 fold enrichment (6-mer frequency, TF over GST control)"
same,binding signal,ELF3,"1.21 fold enrichment (6-mer frequency, TF over GST control)"
same,binding signal,CRX,"1 fold enrichment (6-mer frequency, TF over GST control)"
same,binding signal,ETV1,"1.06 fold enrichment (6-mer frequency, TF over GST control)"
same,binding signal,ERF,"1.13 fold enrichment (6-mer frequency, TF over GST control)"
same,binding signal,ETV3L,"1.05 fold enrichment (6-mer frequency, TF over GST control)"
same,binding signal,ETS2,"1.17 fold enrichment (6-mer frequency, TF over GST control)"
same,binding signal,SPDEF,"1.05 fold enrichment (6-mer frequency, TF over GST control)"
same,binding signal,ETV7,"1.18 fold enrichment (6-mer frequency, TF over GST control)"
same,binding signal,ELF5,"1.15 fold enrichment (6-mer frequency, TF over GST control)"
same,binding signal,ETV3,"1.11 fold enrichment (6-mer frequency, TF over GST control)"
same,binding signal,ETV6,"1.09 fold enrichment (6-mer frequency, TF over GST control)"
